Several values for one entry are separate records, joined by “and”; a condition that tells them apart may be missing. Equal entries are not always repeated. Compounds without any hit were thinned out: in the full panel of roughly 83,000, 20% have a hit.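 Note: values are percent growth. 100 is the growth of untreated cells, values between 100 and 0 indicate rising inhibition; between -100 and 0 indicates cell death.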 Activity calls are given as the source filed them. Rule for the calls: active = growth percent below 10; inactive = the rest.

The text below walks through data of PubChem BioAssay (NCI).

The subject of one assay is UACC-62 melanoma. The experiment in a line: NCI-60 one-dose screen, 48 h (100 = growth as untreated, 0 = no growth, -100 = all killed). The following applies: 10 µM unless noted.
The next assay deals with TK-10 renal. Described as above. The following applies: 10 µM unless noted.

On to `COc1ccc(CC2c3cc(OC)c(OC)c(OC)c3CC[N+]2(C)C)cc1Oc1ccc(CC2c3cc4c(c(OC)c3CCN2C)OCO4)cc1` (centres undefined), for which the growth with UACC-62 melanoma was 80% [100 µM] (inactive) and 8.64% [100 µM] (active); with TK-10 renal, 85.8% [100 µM] (inactive) and 47.5% [100 µM] (inactive).

As for `CC(=O)OC(C)c1cc2c(s1)C(=O)c1ccsc1C2=O` (centres undefined), the growth with UACC-62 melanoma is -64.5% [100 µM] (active) and -100% [100 µM] (active); in the assay with TK-10 renal it was -61.4% [100 µM] (active) and -100% [100 µM] (active).

`CC(C)(C)N/N=C(\C(=O)Nc1ccc([N+](=O)[O-])cc1[N+](=O)[O-])c1nc2ccc([N+](=O)[O-])cc2[nH]c1=O`: the growth is 54.2% [100 µM] (inactive) and 17.5% [100 µM] (inactive) in the assay on UACC-62 melanoma; 97.2% [100 µM] (inactive) and 67.6% [100 µM] (inactive) in the assay with TK-10 renal.

Regarding `CC1=CCC2C3(C)CCC2(C(C)C)C1C3` (centres undefined) (tested in a mixture with another compound), the growth is 17.4% [100 µM] (inactive) and 0.443% [100 µM] (active) with UACC-62 melanoma; 17.7% [100 µM] (inactive) and -89.5% [100 µM] (active) in the assay on TK-10 renal.

Regarding `CCOC(=O)CCC(NC(=O)c1ccc(OCc2nc3cc(C(F)(F)F)ccc3nc2-c2ccccc2)cc1)C(=O)OCC` (centres undefined), the growth in the assay on UACC-62 melanoma is 49.5% [100 µM] (inactive) and 4.13% [100 µM] (active); with TK-10 renal it was 84.3% [100 µM] (inactive) and 14.7% [100 µM] (inactive).

In the case of `CC(=O)c1cc2c(s1)C(=O)c1ccsc1C2=O`, the growth with UACC-62 melanoma was -54.1% [100 µM] (active) and -98.1% [100 µM] (active); with TK-10 renal, -38.1% [100 µM] (active) and -100% [100 µM] (active).

On to `CCOC(=O)/C(C#N)=C(/NNc1ccccc1)c1ccncc1C(=O)O`, for which the growth is 61.3% [100 µM] (inactive) and 11.4% [100 µM] (inactive) in the assay on UACC-62 melanoma; 79.5% [100 µM] (inactive) and -58% [100 µM] (active) in the assay with TK-10 renal.

As to `Cc1ccnc2[nH]c(-c3ccc(F)cc3)cc(=O)c12`, the growth with UACC-62 melanoma was -5.39% [100 µM] (active) and -36.2% [100 µM] (active); in the assay on TK-10 renal, 66.3% [100 µM] (inactive) and 16.9% [100 µM] (inactive).

As for `CCCCCCCCCc1cc(=O)c2c(O)cc(O)cc2o1`, the growth with UACC-62 melanoma is -88.9% [100 µM] (active) and -100% [100 µM] (active); in the assay with TK-10 renal, -87.9% [100 µM] (active) and -100% [100 µM] (active).

Consider `O=c1cc(-c2ccc(O)cc2)oc2cc(O[C@@H]3O[C@H](CO)[C@@H](O)[C@H](O)[C@H]3O)cc(O)c12`, for which the growth with UACC-62 melanoma is 29.2% [100 µM] (inactive) and -80.1% [100 µM] (active); in the assay with TK-10 renal it was 46.1% [100 µM] (inactive) and 4% [100 µM] (active).

Consider `CC#CC#C/C=C1/C=CC2(CCCCO2)O1` (centres undefined), for which the growth in the assay on UACC-62 melanoma is 63.2% [100 µM] (inactive) and 4.56% [100 µM] (active); with TK-10 renal, 112% [100 µM] (inactive) and -41.5% [100 µM] (active).

As to `Nc1cc2c3c(cccc3c1)C(=O)N(c1ccc(OCCN3CCCCC3)cc1)C2=O`, the growth in the assay with UACC-62 melanoma was -67.3% [100 µM] (active) and -100% [100 µM] (active); in the assay with TK-10 renal, -13.5% [100 µM] (active) and -100% [100 µM] (active).

In the case of `Nc1cc2c3c(cccc3c1)C(=O)N(c1ccc(OCCN3CCCC3)cc1)C2=O`, the growth in the assay with UACC-62 melanoma is -37.5% [100 µM] (active) and -91.1% [100 µM] (active); with TK-10 renal, 33.8% [100 µM] (inactive) and -100% [100 µM] (active).

As to `CC(=O)OC(=C(C#N)C#N)c1nccnc1C(C)=O`, the growth was 96.4% [20 µM] (inactive) and -99.5% [20 µM] (active) in the assay on UACC-62 melanoma; 102% [20 µM] (inactive) and -96% [20 µM] (active) with TK-10 renal.

Take `CC12NC(=C(C#N)C#N)C(C#N)=C3NC(N)=C(C#N)C(=C31)Oc1ccccc12` (centres undefined): the growth with UACC-62 melanoma was 7.06% [100 µM] (active) and -61.2% [100 µM] (active); with TK-10 renal it was 22.5% [100 µM] (inactive) and -82.1% [100 µM] (active).

On to `CCOc1cc2c(cc1O)/C(=N\N)C[C@@H]1[C@@H]2CC[C@]2(C)[C@@H](O)CC[C@@H]12`, for which the growth with UACC-62 melanoma was 17.1% [100 µM] (inactive) and -96.8% [100 µM] (active); with TK-10 renal, 36.7% [100 µM] (inactive) and -97% [100 µM] (active).

With `Cc1sccc1C(=S)Nc1ccc(Cl)c(/C=N/OC(C)(C)C)c1`, the growth was -86.5% [100 µM] (active) and -92.3% [100 µM] (active) in the assay on UACC-62 melanoma; -91.4% [100 µM] (active) and -90.7% [100 µM] (active) with TK-10 renal.

As to `CC(=O)Nc1c(C)cc2c(nc3n2CCC3OC(C)=O)c1[N+](=O)[O-]` (centres undefined), the growth in the assay with UACC-62 melanoma is 134% [100 µM] (inactive) and 108% [100 µM] (inactive); with TK-10 renal, 120% [100 µM] (inactive) and 104% [100 µM] (inactive).

As to `O=C1C=C(Nc2ccc(S(=O)(=O)Nc3nccs3)cc2)c2ccccc2C1=O`, the growth with UACC-62 melanoma is -46.1% [100 µM] (active) and -88.9% [100 µM] (active); with TK-10 renal, 171% [100 µM] (inactive) and -86% [100 µM] (active).

With `Oc1ccccc1-c1n[nH]c(-c2ccccc2O)n1`, the growth in the assay on UACC-62 melanoma was 45.8% [100 µM] (inactive) and 4.35% [100 µM] (active); in the assay with TK-10 renal, 46.3% [100 µM] (inactive) and 4.42% [100 µM] (active).

Consider `CCCCOC(=O)C1CC[C@H]2[C@@H]3CCc4cc(OC(=O)c5cccc6c(=O)c7ccccc7[nH]c56)ccc4[C@H]3CC[C@]12C` (some centres undefined), for which the growth in the assay with UACC-62 melanoma and with TK-10 renal was -100% [50 µM] (active) in each case.

As for `NC1=NN(c2ccccc2)C2(c3ccncc3C(=O)O)C1C(N)=NN2c1ccccc1` (centres undefined), the growth was 67.3% [100 µM] (inactive) and 18.3% [100 µM] (inactive) in the assay on UACC-62 melanoma; 106% [100 µM] (inactive) and 9.31% [100 µM] (active) in the assay on TK-10 renal.
